Results: PubChem BioAssay (NCI)
This is part of a sample that, as a whole, favours compounds with a hit. Of some 83,000 tested, about 20% had one in any assay.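 Single-dose data. Exposure time 48 hours. Values below 10 considered active.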 Values without a mark were called inactive. Activity calls are given as the source filed them.

Legend:
Assay in all cases: NCI-60 one-dose screen, 48 h (100 = growth as untreated, 0 = no growth, -100 = all killed)
Details in all cases: 10 µM unless noted
SK-MEL-2 melanoma = system: SK-MEL-2 melanoma
EKVX NSCLC = system: EKVX NSCLC
SN12C renal = system: SN12C renal
UO-31 renal = system: UO-31 renal
TK-10 renal = system: TK-10 renal
ACHN renal = system: ACHN renal
A498 renal = system: A498 renal
CCRF-CEM leukemia = system: CCRF-CEM leukemia
MOLT-4 leukemia = system: MOLT-4 leukemia
SR leukemia = system: SR leukemia
RPMI-8226 leukemia = system: RPMI-8226 leukemia
OVCAR-8 ovarian = system: OVCAR-8 ovarian
OVCAR-5 ovarian = system: OVCAR-5 ovarian
OVCAR-4 ovarian = system: OVCAR-4 ovarian
SK-OV-3 ovarian = system: SK-OV-3 ovarian
IGROV1 ovarian = system: IGROV1 ovarian
OVCAR-3 ovarian = system: OVCAR-3 ovarian
HS 578T breast = system: HS 578T breast
NCI/ADR-RES ovarian = system: NCI/ADR-RES ovarian
T-47D breast = system: T-47D breast

SMILES | growth (SK-MEL-2 melanoma) | growth (EKVX NSCLC) | growth (SN12C renal) | growth (UO-31 renal) | growth (TK-10 renal) | growth (ACHN renal) | growth (A498 renal) | growth (CCRF-CEM leukemia) | growth (MOLT-4 leukemia) | growth (SR leukemia) | growth (RPMI-8226 leukemia) | growth (OVCAR-8 ovarian) | growth (OVCAR-5 ovarian) | growth (OVCAR-4 ovarian) | growth (SK-OV-3 ovarian) | growth (IGROV1 ovarian) | growth (OVCAR-3 ovarian) | growth (HS 578T breast) | growth (NCI/ADR-RES ovarian) | growth (T-47D breast)
COc1ccc(Nc2cc(NC(=O)CNc3cc(OC)c(Cl)c(OC)c3Cl)ncn2)cc1 | 84.8% | 72.2% | 89.2% | 59.6% | 93.1% | 78.8% | -1.25% (active) | 89.3% | 52.2% | 78.1% | 62.5% | 78.2% | 88.1% | 80.1% | 79.8% | 74.2% | 81.6% | 83.4% | 84.8% | 47.1%
COc1cc(C2=NNC(c3ccc(N(C)C)cc3)C2)cc(OC)c1OC (stereo not given) | 60.9% | 44.4% | 49.3% | 38.9% | 59.2% | 50.6% | -8.21% (active) | 17% | 37.1% | -5.74% (active) | 16% | 24.7% | 30.4% | 52.2% | 19.5% | 35.4% | 5.84% (active) | -21.7% (active) | -20.7% (active) | 45.8%
COc1cc(-c2csc(NC(=O)Nc3ccc(C(F)(F)F)cc3)n2)cc(OC)c1OC | -23.8% (active) | 5.7% (active) | 3.08% (active) | -2.16% (active) | 4.58% (active) | 3.21% (active) | -24.1% (active) | 5.13% (active) | -9.27% (active) | -3.44% (active) | -11.5% (active) | 3.06% (active) | 33% | 13.4% | -3.3% (active) | 42.8% | 1.73% (active) | 6.93% (active) | -1.59% (active) | -3.68% (active)
C/C(=N/Nc1nc2ccccc2n1C)c1ccccn1 | 39.8% | 6.63% (active) | 10.1% | -16.4% (active) | 36.8% | 10.3% | -29.8% (active) | -6.15% (active) | 1.82% (active) | 3.01% (active) | -17.5% (active) | 0.773% (active) | 35.3% | 20.8% | -0.894% (active) | 18% | 10.3% | 44.5% | -7.51% (active) | 8.05% (active)
O=c1nc(-c2ccccc2)c2cc(-c3ccc(N4CCCC4)nc3)ccc2[nH]1 | 37.5% | 71.1% | 83.9% | 63.6% | 88.5% | 82.6% | 46.6% | 54.5% | 44% | 18.2% | 71.6% | 89.2% | 98.7% | 85.3% | 80.6% | 66.1% | 44.7% | 67.8% | 63.9% | 62.3%
O=CN1N=C(c2ccc3c(c2)OCO3)CC1c1cccc(Nc2ccnc3cc(C(F)(F)F)ccc23)c1 (stereo not given) | 76.1% | 75.2% | 88.9% | 63.7% | 76.9% | 85.8% | 72.5% | 66.5% | 53.4% | 29.9% | 40.2% | 83.8% | 97.7% | 69.6% | 77.4% | 91.8% | 67.4% | 96.1% | 76.8% | 45.8%
Cn1c2ccccc2c2c(OC(=O)c3ccccc3)c3c(nc21)-c1ccccc1C3 | 81.1% | 86% | 98.1% | 79.9% | 124% | 97.1% | 119% | 98.8% | 96.3% | 91.7% | 96.2% | 92.7% | 112% | 95.7% | 92% | 82.5% | 99.1% | 107% | 99% | 63.7%
COc1ccc(-c2cc(-c3nnc(SCC(=O)Nc4ccc(C(C)=O)cc4)o3)c3ccccc3n2)cc1 | 40.1% | 23.2% | -40.5% (active) | -70.7% (active) | -28.8% (active) | -11.6% (active) | 18.3% | 32.7% | 23% | -19.5% (active) | -19.8% (active) | -21% (active) | 71.4% | -49.6% (active) | 17.8% | 9.74% (active) | -20.6% (active) | -8.38% (active) | 6.03% (active) | 0.593% (active)
CC(C)(C)c1ccc(O)c(Cc2cc(C(C)(C)C)ccc2O)c1 | 80% | 78.5% | 87.5% | 85.7% | 94.2% | 106% | 87.3% | 0.931% (active) | 64.6% | 24.5% | 47.7% | 90.3% | 120% | 95.6% | 102% | 101% | 103% | 93.3% | 100% | 78.6%
COc1ccc2[nH]c(=O)c(/C=C/C(=O)c3ccccc3OC)cc2c1 | -2.52% (active) | 37.8% | 8.57% (active) | 23.6% | 42% | 38.8% | 21.7% | 7.53% (active) | 10.9% | 2.69% (active) | 5.61% (active) | 1.18% (active) | 12.1% | 50.8% | 6.12% (active) | 14.5% | 8.25% (active) | 8.33% (active) | 10.4% | -2.02% (active)
CCOC(=O)c1ccc(Nc2ncnc3ccc(NC(=O)c4ccccc4)cc23)cc1 | 86.6% | 80.3% | 102% | 72.6% | 65.4% | 93.5% | 106% | 91.2% | 63.8% | 73.8% | 69.2% | 86.7% | 96.2% | 89.2% | 100% | 103% | 94.4% | -95% (active) | 86.8% | 65.6%
CCSc1nc(Cl)c(C#N)c(-c2ccc(F)cc2)n1 | 102% | 95.2% | 95.4% | 85.8% | 101% | 100% | 92.3% | 50.4% | 48.4% | 3.84% (active) | 88.3% | 90.2% | 97.7% | 97.8% | 99.7% | 98.9% | 98% | 91.6% | 102% | 90%
CCCn1c2cc(OCc3cn(-c4ccc(Br)cc4)nn3)ccc2c2ccnc(C)c21 | 70.6% | 82.7% | 17.5% | 23.4% | 85.9% | 17.4% | 77.8% | 13.1% | 45.6% | -15.2% (active) | 33% | 50.8% | 68.3% | -44% (active) | 85.7% | 49.1% | 60.5% | 66.9% | 63.1% | 66.6%
CCCCn1c(=O)c(/C=C/C(=O)/C=C/c2ccc(O)c(OC)c2)cc2ccc(Cl)cc21 | 42.1% | 40.1% | 12.3% | 6.03% (active) | 54.2% | 19.9% | 77.6% | 2.91% (active) | 8.28% (active) | 3.78% (active) | -14.2% (active) | -4.03% (active) | 49.6% | 26.1% | 59.2% | 6.29% (active) | -26.2% (active) | 47.8% | 14.8% | 25.3%
COc1cc(/C=C/C(=O)/C=C/c2cc3ccc(Cl)cc3n(Cc3ccccc3)c2=O)ccc1O | -13.2% (active) | 8.91% (active) | -18.4% (active) | -88.9% (active) | 13.8% | -15.4% (active) | 69.2% | 3.16% (active) | 5.11% (active) | 1.8% (active) | -18.8% (active) | 5.61% (active) | 19.4% | 25.8% | 37.3% | 3.2% (active) | -46.4% (active) | 43.5% | 15% | 2.39% (active)
COc1ccc(C(=O)c2cc(OC)c(C)c(OC)c2)cc1OC(=O)CCl | 35.4% | 64.4% | 41.5% | 49.9% | 66.5% | 41.5% | 78.5% | 11.9% | 13.6% | 12.5% | 28.3% | 25.4% | 74.8% | 60.1% | 19.4% | 30.7% | -8.39% (active) | 40.5% | 10.5% | 43.8%
